According to paper PMC7862700, “An all-to-all approach to the identification of sequence-specific readers for epigenetic DNA modifications on cytosine”:

What was measured:
Assay in all cases: DAPPL (digital affinity profiling via proximity ligation, sequencing); 10 mM Tris-HCl pH 7.5, 50 mM NaCl, 1 mM DTT, 4% glycerol, room temperature, 30 min; GST-TFs on glutathione beads, 16-mer random dsDNA library, 0.1% formaldehyde crosslink after washing; high values mean tight binding
FEV = target: T1, FEV (Homo sapiens, UniProt Q99581 1-238); settings: protein: recombinant; tags: N-terminal GST; dsDNA, one strand shown
T1 sequence: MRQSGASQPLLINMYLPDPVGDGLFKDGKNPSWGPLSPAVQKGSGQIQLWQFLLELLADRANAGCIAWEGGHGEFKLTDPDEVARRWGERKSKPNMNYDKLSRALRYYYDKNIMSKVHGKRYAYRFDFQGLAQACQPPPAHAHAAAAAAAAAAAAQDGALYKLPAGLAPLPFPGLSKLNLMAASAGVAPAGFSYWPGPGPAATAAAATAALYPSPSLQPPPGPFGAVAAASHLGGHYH
How it was run: (§1)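 The binding signal reported is, for every hexamer, its read frequency for a factor over its read frequency for the tag-only sample. Reads came from pools of yeast-expressed, GST-fused human transcription factors on glutathione beads, barcoded with DNA and mixed with that sample, which were incubated with 200 nmole of a random double-stranded 16-mer DNA library in Tris/NaCl/DTT/glycerol buffer at room temperature for 30 min. After washing, the pools were crosslinked with 0.1% formaldehyde, proximity-ligated with BsaI/T4 ligase for 1 h at 37 °C, PCR-amplified and sequenced on an Illumina NextSeq500.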

ETV5 = ETV5 (Homo sapiens, UniProt P41161 1-510); settings: protein: recombinant; tags: N-terminal GST; dsDNA, one strand shown
Sequence of ETV5 (P41161 whole entry): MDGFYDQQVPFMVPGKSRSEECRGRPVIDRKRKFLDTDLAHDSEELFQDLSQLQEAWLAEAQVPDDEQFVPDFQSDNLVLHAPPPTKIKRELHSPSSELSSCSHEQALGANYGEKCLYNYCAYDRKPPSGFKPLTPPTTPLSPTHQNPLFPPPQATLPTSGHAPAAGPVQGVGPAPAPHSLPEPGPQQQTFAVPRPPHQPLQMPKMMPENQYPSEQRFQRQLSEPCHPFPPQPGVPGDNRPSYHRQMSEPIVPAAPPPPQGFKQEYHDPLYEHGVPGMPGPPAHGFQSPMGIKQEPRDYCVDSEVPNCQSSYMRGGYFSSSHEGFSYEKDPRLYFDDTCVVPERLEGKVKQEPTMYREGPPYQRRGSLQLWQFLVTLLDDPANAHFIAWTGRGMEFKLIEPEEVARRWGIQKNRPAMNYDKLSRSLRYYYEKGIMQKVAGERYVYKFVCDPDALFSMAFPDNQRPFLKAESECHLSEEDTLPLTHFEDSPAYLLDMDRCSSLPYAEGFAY
How it was run: as §1

HSF1 = HSF1 (Homo sapiens, UniProt Q00613 1-529); settings: protein: recombinant; tags: N-terminal GST; chain copies: 3; dsDNA, one strand shown
Sequence of HSF1 (Q00613 whole entry): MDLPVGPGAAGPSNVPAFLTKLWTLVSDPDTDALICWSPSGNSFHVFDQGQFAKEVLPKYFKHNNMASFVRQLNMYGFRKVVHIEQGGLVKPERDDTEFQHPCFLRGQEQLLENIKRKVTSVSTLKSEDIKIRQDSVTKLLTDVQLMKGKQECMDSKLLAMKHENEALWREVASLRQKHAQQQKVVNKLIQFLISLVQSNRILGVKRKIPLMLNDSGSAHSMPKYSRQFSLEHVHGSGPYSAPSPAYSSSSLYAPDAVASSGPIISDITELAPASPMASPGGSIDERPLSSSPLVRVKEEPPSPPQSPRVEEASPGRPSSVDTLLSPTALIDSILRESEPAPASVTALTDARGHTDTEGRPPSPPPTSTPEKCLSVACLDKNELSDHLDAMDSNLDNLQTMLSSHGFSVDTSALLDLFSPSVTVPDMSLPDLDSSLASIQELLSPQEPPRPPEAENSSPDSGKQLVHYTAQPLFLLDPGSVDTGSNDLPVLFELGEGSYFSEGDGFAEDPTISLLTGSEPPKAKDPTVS
How it was run: as §1

SPIC = target: T2, SPIC (Homo sapiens, UniProt Q8N5J4 1-248); settings: protein: recombinant; tags: N-terminal GST; dsDNA, one strand shown
T2 sequence: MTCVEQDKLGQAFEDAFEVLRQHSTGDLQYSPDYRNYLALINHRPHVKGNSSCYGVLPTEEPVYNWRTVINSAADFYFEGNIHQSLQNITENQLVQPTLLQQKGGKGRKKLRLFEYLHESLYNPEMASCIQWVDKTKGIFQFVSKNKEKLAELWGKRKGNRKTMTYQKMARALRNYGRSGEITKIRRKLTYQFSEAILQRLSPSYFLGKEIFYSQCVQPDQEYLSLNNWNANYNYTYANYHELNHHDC
How it was run: as §1

ELF4 = ELF4 (Homo sapiens, UniProt Q99607 1-663); settings: protein: recombinant; tags: N-terminal GST; dsDNA, one strand shown
Sequence of ELF4 (Q99607 whole entry): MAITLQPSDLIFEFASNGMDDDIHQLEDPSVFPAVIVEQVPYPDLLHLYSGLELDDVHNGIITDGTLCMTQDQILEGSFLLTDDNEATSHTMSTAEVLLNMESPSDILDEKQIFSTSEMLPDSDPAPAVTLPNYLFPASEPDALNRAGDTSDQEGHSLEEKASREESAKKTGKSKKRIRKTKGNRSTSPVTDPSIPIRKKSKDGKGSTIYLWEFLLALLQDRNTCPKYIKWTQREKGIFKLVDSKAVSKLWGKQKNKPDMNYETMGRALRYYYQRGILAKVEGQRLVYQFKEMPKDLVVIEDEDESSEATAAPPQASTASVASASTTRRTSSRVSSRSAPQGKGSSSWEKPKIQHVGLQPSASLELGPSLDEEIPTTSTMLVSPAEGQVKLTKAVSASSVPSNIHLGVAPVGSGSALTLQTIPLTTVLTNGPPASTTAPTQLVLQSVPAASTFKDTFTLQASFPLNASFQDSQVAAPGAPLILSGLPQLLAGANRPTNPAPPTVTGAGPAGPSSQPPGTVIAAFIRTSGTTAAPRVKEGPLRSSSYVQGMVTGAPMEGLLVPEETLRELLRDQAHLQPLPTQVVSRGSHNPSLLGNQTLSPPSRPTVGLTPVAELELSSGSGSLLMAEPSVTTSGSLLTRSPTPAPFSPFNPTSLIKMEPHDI
How it was run: as §1

ELK4 = target: T3, ELK4 (Homo sapiens, UniProt P28324-2 1-405); settings: protein: recombinant; tags: N-terminal GST; dsDNA, one strand shown
T3 sequence: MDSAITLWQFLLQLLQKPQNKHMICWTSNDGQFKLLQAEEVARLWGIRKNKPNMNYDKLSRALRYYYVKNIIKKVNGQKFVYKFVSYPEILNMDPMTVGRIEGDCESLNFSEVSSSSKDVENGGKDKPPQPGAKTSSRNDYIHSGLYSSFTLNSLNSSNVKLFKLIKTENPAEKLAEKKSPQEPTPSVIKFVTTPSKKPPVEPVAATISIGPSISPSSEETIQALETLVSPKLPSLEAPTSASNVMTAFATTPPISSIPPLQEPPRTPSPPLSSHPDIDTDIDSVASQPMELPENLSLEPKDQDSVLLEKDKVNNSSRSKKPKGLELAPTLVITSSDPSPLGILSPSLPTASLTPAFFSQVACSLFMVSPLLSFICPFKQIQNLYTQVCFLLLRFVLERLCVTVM
How it was run: as §1

ETV2 = target: T4, ETV2 (Homo sapiens, UniProt O00321 1-342); settings: protein: recombinant; tags: N-terminal GST; dsDNA, one strand shown
T4 sequence: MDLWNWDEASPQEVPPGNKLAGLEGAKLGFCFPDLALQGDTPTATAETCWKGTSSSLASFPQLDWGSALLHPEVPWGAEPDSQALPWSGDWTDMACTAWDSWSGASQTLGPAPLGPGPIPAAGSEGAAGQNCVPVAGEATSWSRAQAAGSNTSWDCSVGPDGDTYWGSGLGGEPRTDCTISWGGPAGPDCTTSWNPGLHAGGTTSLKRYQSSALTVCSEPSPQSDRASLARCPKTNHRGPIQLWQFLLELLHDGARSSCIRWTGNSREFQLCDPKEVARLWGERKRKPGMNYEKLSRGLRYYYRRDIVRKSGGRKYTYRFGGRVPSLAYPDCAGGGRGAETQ
How it was run: as §1

ELF3 = target: T5, ELF3 (Homo sapiens, UniProt P78545 1-371); settings: protein: recombinant; tags: N-terminal GST; dsDNA, one strand shown
T5 sequence: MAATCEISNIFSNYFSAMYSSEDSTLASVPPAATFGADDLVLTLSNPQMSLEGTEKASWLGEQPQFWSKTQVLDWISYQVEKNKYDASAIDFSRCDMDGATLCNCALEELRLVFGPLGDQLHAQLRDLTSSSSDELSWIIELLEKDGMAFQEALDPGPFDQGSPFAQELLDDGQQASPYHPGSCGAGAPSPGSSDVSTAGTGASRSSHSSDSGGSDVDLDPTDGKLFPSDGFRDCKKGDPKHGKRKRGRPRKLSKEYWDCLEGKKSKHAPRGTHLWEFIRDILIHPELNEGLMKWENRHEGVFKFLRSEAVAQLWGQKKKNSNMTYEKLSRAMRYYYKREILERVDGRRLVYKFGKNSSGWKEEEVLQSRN
How it was run: as §1

CRX = CRX (Homo sapiens, UniProt O43186 1-299); settings: protein: recombinant; tags: N-terminal GST; dsDNA, one strand shown
Sequence of CRX (O43186 whole entry): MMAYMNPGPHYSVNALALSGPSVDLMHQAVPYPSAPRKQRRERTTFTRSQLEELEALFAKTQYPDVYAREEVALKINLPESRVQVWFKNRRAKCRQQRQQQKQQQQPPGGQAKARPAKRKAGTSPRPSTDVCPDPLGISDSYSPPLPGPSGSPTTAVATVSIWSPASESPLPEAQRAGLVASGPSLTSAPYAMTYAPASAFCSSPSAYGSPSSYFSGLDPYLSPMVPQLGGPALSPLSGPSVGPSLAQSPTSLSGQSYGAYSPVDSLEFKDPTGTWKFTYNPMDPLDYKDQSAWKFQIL
How it was run: as §1

ETV1 = ETV1 (Homo sapiens, UniProt P50549 1-477); settings: protein: recombinant; tags: N-terminal GST; dsDNA, one strand shown
Sequence of ETV1 (P50549 whole entry): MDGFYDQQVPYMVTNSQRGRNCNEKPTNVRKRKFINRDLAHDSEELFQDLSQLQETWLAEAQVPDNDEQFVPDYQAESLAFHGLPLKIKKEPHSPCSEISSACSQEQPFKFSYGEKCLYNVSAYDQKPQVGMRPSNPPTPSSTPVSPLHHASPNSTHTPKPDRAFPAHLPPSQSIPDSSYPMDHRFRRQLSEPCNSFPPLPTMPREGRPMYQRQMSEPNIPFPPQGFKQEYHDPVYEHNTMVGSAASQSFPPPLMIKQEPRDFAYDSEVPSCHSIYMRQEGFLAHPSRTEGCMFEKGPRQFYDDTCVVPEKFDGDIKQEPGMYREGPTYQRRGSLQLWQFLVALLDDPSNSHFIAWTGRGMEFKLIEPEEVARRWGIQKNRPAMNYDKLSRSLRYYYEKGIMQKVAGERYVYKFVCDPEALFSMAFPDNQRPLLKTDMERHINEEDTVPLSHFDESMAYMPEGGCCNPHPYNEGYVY
How it was run: as §1

ERF = target: T6, ERF (Homo sapiens, UniProt P50548 1-548); settings: protein: recombinant; tags: N-terminal GST; dsDNA, one strand shown
T6 sequence: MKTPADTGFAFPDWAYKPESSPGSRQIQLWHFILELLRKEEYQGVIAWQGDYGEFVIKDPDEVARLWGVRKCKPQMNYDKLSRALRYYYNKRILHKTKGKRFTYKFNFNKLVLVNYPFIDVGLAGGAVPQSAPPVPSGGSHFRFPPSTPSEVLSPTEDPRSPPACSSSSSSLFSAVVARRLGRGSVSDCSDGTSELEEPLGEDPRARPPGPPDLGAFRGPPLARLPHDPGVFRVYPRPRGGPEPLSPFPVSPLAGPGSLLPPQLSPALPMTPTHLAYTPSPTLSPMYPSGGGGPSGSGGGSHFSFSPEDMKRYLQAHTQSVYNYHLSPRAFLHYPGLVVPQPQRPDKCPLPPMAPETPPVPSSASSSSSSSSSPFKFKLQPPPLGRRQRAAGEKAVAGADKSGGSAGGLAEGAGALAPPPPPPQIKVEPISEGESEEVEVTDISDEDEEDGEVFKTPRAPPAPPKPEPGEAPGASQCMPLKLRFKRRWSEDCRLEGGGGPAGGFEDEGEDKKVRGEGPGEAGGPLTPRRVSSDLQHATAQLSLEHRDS
How it was run: as §1

ETV3L = target: T7, ETV3L (Homo sapiens, UniProt Q6ZN32 1-361); settings: protein: recombinant; tags: N-terminal GST; dsDNA, one strand shown
T7 sequence: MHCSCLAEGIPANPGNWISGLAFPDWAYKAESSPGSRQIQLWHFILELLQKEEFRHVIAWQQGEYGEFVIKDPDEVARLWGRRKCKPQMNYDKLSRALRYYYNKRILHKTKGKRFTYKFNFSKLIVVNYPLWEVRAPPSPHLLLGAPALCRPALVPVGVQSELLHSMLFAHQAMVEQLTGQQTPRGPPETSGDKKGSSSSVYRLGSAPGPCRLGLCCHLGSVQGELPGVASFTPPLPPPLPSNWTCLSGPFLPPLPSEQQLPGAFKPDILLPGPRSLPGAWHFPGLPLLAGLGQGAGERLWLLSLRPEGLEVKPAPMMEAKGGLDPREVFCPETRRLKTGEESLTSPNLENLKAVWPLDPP
How it was run: as §1

ETS2 = target: T8, ETS2 (Homo sapiens, UniProt P15036 1-469); settings: protein: recombinant; tags: N-terminal GST; dsDNA, one strand shown
T8 sequence: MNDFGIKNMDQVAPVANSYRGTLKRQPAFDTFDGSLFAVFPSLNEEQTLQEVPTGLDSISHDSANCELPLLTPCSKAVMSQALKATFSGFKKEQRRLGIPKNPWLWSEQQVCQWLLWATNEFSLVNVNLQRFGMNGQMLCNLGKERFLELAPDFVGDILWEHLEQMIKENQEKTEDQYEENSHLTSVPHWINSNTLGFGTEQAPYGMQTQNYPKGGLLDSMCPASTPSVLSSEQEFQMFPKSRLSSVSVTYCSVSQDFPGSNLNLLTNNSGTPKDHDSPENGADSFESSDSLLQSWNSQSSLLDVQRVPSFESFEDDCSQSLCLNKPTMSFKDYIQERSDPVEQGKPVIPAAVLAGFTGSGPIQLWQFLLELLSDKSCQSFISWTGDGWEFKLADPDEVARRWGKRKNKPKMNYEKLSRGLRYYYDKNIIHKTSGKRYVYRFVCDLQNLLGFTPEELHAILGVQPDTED
How it was run: as §1

SPDEF = target: T9, SPDEF (Homo sapiens, UniProt O95238 1-335); settings: protein: recombinant; tags: N-terminal GST; dsDNA, one strand shown
T9 sequence: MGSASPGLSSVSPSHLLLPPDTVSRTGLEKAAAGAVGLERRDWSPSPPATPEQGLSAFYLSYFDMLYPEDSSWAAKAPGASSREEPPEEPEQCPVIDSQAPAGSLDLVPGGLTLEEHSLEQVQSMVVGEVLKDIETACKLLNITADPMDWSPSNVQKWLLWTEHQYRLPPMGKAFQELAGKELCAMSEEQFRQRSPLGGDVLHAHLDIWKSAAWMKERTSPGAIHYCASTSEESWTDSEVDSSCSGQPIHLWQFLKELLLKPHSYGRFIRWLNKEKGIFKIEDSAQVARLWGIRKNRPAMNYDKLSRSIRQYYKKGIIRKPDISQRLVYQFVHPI
How it was run: as §1

ETV7 = target: T10, ETV7 (Homo sapiens, UniProt Q9Y603 1-341); settings: protein: recombinant; tags: N-terminal GST; dsDNA, one strand shown
T10 sequence: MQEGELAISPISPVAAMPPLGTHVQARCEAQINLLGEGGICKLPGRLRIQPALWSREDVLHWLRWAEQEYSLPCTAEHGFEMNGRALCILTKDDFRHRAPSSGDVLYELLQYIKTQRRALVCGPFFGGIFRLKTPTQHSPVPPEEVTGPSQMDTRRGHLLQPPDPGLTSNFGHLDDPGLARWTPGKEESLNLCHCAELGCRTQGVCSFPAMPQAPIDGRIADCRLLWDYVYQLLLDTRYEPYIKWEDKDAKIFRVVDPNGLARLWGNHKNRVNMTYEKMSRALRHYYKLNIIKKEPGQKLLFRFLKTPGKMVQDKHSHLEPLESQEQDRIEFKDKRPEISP
How it was run: as §1

ELF5 = target: T11, ELF5 (Homo sapiens, UniProt Q9UKW6-2 1-255); settings: protein: recombinant; tags: N-terminal GST; dsDNA, one strand shown
T11 sequence: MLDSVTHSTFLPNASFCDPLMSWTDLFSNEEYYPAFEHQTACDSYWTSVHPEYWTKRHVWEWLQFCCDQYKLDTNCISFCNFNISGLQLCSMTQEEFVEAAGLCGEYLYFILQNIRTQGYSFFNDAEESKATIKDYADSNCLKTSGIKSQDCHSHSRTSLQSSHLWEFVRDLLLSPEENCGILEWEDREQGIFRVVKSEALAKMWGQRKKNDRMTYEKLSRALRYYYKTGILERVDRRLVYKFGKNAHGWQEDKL
How it was run: as §1

ETV3 = target: T12, ETV3 (Homo sapiens, UniProt P41162-2 1-143); settings: protein: recombinant; tags: N-terminal GST; dsDNA, one strand shown
T12 sequence: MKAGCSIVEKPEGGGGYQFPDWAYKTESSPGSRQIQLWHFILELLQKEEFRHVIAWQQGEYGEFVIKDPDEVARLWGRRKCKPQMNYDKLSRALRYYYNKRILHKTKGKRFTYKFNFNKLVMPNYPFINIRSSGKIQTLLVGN
How it was run: as §1

ETV6 = ETV6 (Homo sapiens, UniProt P41212 1-452); settings: protein: recombinant; tags: N-terminal GST; dsDNA, one strand shown
Sequence of ETV6 (P41212 whole entry): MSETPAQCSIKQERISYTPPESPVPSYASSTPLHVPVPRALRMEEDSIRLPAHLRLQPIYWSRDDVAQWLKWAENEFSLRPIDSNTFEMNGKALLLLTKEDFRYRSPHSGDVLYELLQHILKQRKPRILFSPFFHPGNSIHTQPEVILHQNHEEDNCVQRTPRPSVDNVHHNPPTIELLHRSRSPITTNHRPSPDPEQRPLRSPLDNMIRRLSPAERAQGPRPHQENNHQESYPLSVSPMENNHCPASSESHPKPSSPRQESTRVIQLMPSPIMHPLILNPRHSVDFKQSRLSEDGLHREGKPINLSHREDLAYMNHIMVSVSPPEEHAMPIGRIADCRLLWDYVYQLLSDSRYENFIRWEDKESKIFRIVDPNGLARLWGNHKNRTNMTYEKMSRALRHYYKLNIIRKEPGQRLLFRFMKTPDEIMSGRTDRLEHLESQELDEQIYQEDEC
How it was run: as §1

With ACCCTA the binding signal (FEV) was 1.22 fold enrichment (6-mer frequency, TF over GST control), the binding signal (ETV5) was 1.21 fold enrichment (6-mer frequency, TF over GST control) and the binding signal (HSF1) was 1.18 fold enrichment (6-mer frequency, TF over GST control). The binding signal (SPIC) was 1.19 fold enrichment (6-mer frequency, TF over GST control), the binding signal (ELF4) was 1.26 fold enrichment (6-mer frequency, TF over GST control) and the binding signal (ELK4) was 1.24 fold enrichment (6-mer frequency, TF over GST control). The binding signal (ETV2) was 1.27 fold enrichment (6-mer frequency, TF over GST control), the binding signal (ELF3) was 1.23 fold enrichment (6-mer frequency, TF over GST control) and the binding signal (CRX) was 1.29 fold enrichment (6-mer frequency, TF over GST control). The binding signal (ETV1) was 1.45 fold enrichment (6-mer frequency, TF over GST control), the binding signal (ERF) was 1.3 fold enrichment (6-mer frequency, TF over GST control) and the binding signal (ETV3L) was 1.26 fold enrichment (6-mer frequency, TF over GST control). The binding signal (ETS2) was 1.24 fold enrichment (6-mer frequency, TF over GST control), the binding signal (SPDEF) was 1.19 fold enrichment (6-mer frequency, TF over GST control) and the binding signal (ETV7) was 1.27 fold enrichment (6-mer frequency, TF over GST control). For the same sequence, the binding signal (ELF5) was 1.19 fold enrichment (6-mer frequency, TF over GST control), the binding signal (ETV3) was 1.25 fold enrichment (6-mer frequency, TF over GST control) and the binding signal (ETV6) was 1.17 fold enrichment (6-mer frequency, TF over GST control).
